In PubChem BioAssay AID588726 (The Scripps Research Institute Molecular Screening Center, 2011):
About 8,200 (2.3%) of roughly 360,000 compounds were called active. Many of the other results were omitted from the sample, so actives are more common in it than they were. Unmarked numbers belong to inactive results. No stated cut-off is given here; in the data, active means inhibition above about 27%; inactive means the rest.

What follows are compounds tested against Fructose-bisphosphate aldolase (Mycobacterium tuberculosis (strain ATCC 25618 / H37Rv)) (UniProt P9WQA3) (assay: M. tuberculosis aldolase activity blockers – biochemical, fluorescence, strain H37Rv, primary screen (AID 588726;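 further: 0% = vehicle and 100% = reference inhibitor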)). Settings: purified M. tuberculosis FBA, fluorescence read-out, at 1 µM, active compounds read high.
Sequence of Fructose-bisphosphate aldolase (Mycobacterium tuberculosis (strain ATCC 25618 / H37Rv)) (P9WQA3 whole entry, looked up): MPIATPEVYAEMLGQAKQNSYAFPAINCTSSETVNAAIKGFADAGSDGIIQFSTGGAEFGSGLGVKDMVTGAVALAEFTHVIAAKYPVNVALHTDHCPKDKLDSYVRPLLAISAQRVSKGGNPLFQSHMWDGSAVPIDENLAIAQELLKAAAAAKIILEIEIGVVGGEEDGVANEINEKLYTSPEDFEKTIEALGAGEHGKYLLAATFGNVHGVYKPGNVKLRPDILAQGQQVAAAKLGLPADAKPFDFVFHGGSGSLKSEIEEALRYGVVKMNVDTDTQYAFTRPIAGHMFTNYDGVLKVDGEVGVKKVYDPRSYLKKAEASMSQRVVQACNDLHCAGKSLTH
Work on CN(CC(=O)Nc1ccc(F)cc1)CC(=O)N1CCCCC1 yielded an inhibition of -1.7%.
For CCc1nccn1CCC(=O)N1CCCC(N2CCN(c3ccccc3F)CC2)C1 (configuration not stated), the inhibition was -1.12%.
With CC(=O)NCCC(=O)Nc1nc(C)c(Cc2ccc3c(c2)OCO3)s1 the inhibition was -0.89%.
COC(=O)c1ccc(CN2CCC(CO)(Cc3ccc(OC)cc3)CC2)cc1 showed an inhibition of 8.41%.
COc1cc(C(F)(F)F)nc2c(Br)c(C(C)(C)C)nn12 was tested, and the inhibition was 36.7% (active).
Work on CC(C)(C)CN1CCNC(=O)C1CC(=O)NC1Cc2ccccc2C1 (configuration not stated) yielded an inhibition of 1.64%.
For Nn1c(SCC(=O)NC(=O)NC2CCCC2)nnc1-c1ccccc1F, the inhibition was 0.25%.
Cc1nc(N=C(N)N)nc2c(C)cccc12 gave an inhibition of 8%.
With COc1ccc(-c2cc(=O)oc3cc(OCC(=O)N[C@@H](Cc4c[nH]c5ccccc45)C(=O)O)ccc23)cc1 the inhibition was 6.63%.
COc1ccc(C(=O)N(CCN2CCOCC2)CC(=O)NC2CCCC2)cc1OC was tested, and the inhibition was -0.65%.
For Cc1c(CN2CCCCC2)c(O)n(CCO)c(=O)c1C#N, the inhibition was 2.47%.
For CC(=O)N1C(=O)C2(Nc3ccccc3N2)c2ccccc21, the inhibition was 6.98%.
CC1(Cc2cccc(C#N)c2)C(=O)Nc2ccc(-c3cccc(C(F)(F)F)c3)cc21 (configuration not stated) showed an inhibition of -1.35%.
In the case of CN(CCNC(=O)c1cc2c(-c3ccccc3F)nn(C)c2s1)C1CCCCC1, the inhibition is reported as 73.3% (active).
With CCc1ccc(Oc2coc3cc(OC(=O)c4cc5ccccc5oc4=O)ccc3c2=O)cc1 the inhibition was 13.1%.
Compound Cc1ccc(C)c(C(O)c2ncc(-c3cccc4ccccc34)[nH]2)c1 (configuration not stated) has an inhibition of 23.2%.
For CCOC(=O)C1=C(N)N(c2ccc(C)cc2)C2=C(C(=O)CCC2)C1c1cccs1 (configuration not stated), the inhibition was -1.49%.
Compound CC(C)OC(=O)c1ccc(COc2ccc3ccc(=O)oc3c2)o1 has an inhibition of 17.9%.
For CC(C)CCNC(=O)CC1C(=O)N(Cc2ccccc2)C(C)c2nc3ccccc3n21 (configuration not stated), the inhibition was -2.2%.
O=[N+]([O-])c1cccc(C=NN=Cc2ccccc2O)c1 showed an inhibition of 1.54%.
With CCOC(=O)N1CCN(CC(=O)Nc2ccc(F)cc2)CC1 the inhibition was -0.85%.
With CC(=O)Oc1ccc2c(C)c(CC(C)O)c(=O)oc2c1 (configuration not stated) the inhibition was 797% [above what the read-out allows, likely interference] (active).
In the case of CN(C)S(=O)(=O)c1cccc(NC(=S)N/N=C/C(=O)c2ccccc2)c1, the inhibition is reported as -3.5%.
CCS(=O)(=O)Nc1ccc(C2=NN(S(=O)(=O)c3ccc(F)cc3)C(c3ccco3)C2)cc1 (configuration not stated) gave an inhibition of -0.61%.
O=C(CN1CCN(S(=O)(=O)c2ccc(Cl)s2)CC1)N1CCCCC1 gave an inhibition of 5.01%.
O=Cc1c(N2CCN(c3cccc(Cl)c3)CC2)nc2ccccn2c1=O was tested, and the inhibition was 6.06%.
O=C(CN1C(=O)c2cccc3cccc(c23)C1=O)N1CCCCC1 was tested, and the inhibition was 31.8% (active).
COc1ccc(CNC(=O)c2cc(=O)c3c(C)cc(C)cc3o2)cc1 showed an inhibition of -0.13%.
For Cc1nc(NCc2ccccc2)c(C(N)=O)c2c1COC(C)(C)C2, the inhibition was 22.3%.
For COc1ccc(N(C(=O)c2snc(C(N)=O)c2N)C(C(=O)NC2CCCC2)c2ccc(C)o2)c(OC)c1 (configuration not stated), the inhibition was 2.34%.
For Nc1ccc(-c2nnc(-c3ccc(-c4ccccc4)cc3)o2)cc1, the inhibition was 62.9% (active).
Compound CCOc1ccc2nc(NCCNC(=O)C(C)(C)C)c(C)cc2c1 has an inhibition of 26.1%.
Cc1cc(=O)oc2c(C(=O)c3ccccc3)c(OCC(N)=O)ccc12 was tested, and the inhibition was 0.48%.
With CCn1c(=N)c(C(=O)NCCCOC)cc2c(=O)n3cccc(C)c3nc21 the inhibition was 661% [above what the read-out allows, likely interference] (active).
Work on CCc1ccc(N2CC(C(=O)NC3=NCCS3)CC2=O)cc1 (configuration not stated) yielded an inhibition of 4.59%.
Compound COc1cccc(NC(=O)C2(C)CCN2Cc2ccccc2Cl)c1 (configuration not stated) has an inhibition of 3.88%.
For CCc1cc(=O)oc2cc(C)cc(OCC(=O)N3CCC[C@@H]3C(=O)O)c12, the inhibition was 106% (active).
In the case of Cc1ccccc1NC(=O)COc1cccc2c1CCNC2=O, the inhibition is reported as 0.77%.
For CCCCCN1CC(O)=C(c2ccccc2)C1=N, the inhibition was -3.67%.
Compound CC(C)(C)OC(=O)NC(Cc1ccccc1)C(=O)NC(CSC1CCCCO1)C(=O)NN (configuration not stated) has an inhibition of -0.07%.
Work on COc1ccc(OC)c2[nH]c(=O)c(CCNC(=O)C(=O)c3c[nH]c4ccccc34)cc12 yielded an inhibition of -5.42%.
CCOC(=O)c1cnn(Cc2ccccc2Cl)c1N gave an inhibition of -1.37%.
Compound COC(=O)C(NS(=O)(=O)c1ccc(F)cc1)c1ccccc1 (configuration not stated) has an inhibition of 1.52%.
In the case of COc1ccc(CC(N)c2csc(NC(=O)Nc3ccc(C(C)C)cc3)n2)cc1 (configuration not stated), the inhibition is reported as -1.36%.
CC(C)(C)Nc1c(-c2cccs2)nc2ccccn12 was tested, and the inhibition was 76.1% (active).
With O=C(CNC(=O)OCc1ccccc1)Oc1cc2oc(=O)cc(-c3ccccc3)c2cc1Cl the inhibition was 36.7% (active).
Compound COc1cccc(CNC(=O)C(=O)NCCC2CCCCN2S(=O)(=O)c2ccc(C)cc2)c1 (configuration not stated) has an inhibition of 1.18%.
